{"source": "PubChem BioAssay AID1159580", "about": "(chemical genetic matrix, 2015)", "test": "chemical genetic growth profiling, strain panel (AID 1159580);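 also: tested at 20 µM; growth read once vehicle control cultures reached saturation at 30 °C; 1 = growth at the plate median or of vehicle wells; lower values mean less growth of the strain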", "conditions": "S. cerevisiae deletion strains, growth OD", "note": "The campaign covered roughly 5,500 compounds. About 2,000 (36%) were called active. Not shown: some 18% with an inconclusive outcome. This is one part of the list. Unmarked numbers belong to inactive results. Rule as the data show it: active = normalized growth mostly below about 0.91 (no sharp cut-off); inconclusive = no clear call, values can overlap the other calls; inactive = mostly above about 0.92.", "data": [{"smiles": "O=C1OC(Nc2ccccc2SCc2ccccc2Cl)c2ccccc21", "note": "(stereo unspecified)", "values": [{"measurement": "normalized growth", "setting": "locus YAR019C, strain CDC15, stronger effect = lower value", "value": 0.985}, {"measurement": "normalized growth", "setting": "locus YBL105C, strain PKC1, stronger effect = lower value", "value": 0.977}, {"measurement": "normalized growth", "setting": "locus YBR135W, strain CKS1, stronger effect = lower value", "value": 0.97}, {"measurement": "normalized growth", "setting": "locus YBR136W, strain MEC1, stronger effect = lower value", "value": 0.973}, {"measurement": "normalized growth", "setting": "locus YBR160W, strain CDC28, stronger effect = lower value", "value": 0.981}, {"measurement": "normalized growth", "setting": "locus YDL017W, strain CDC7, stronger effect = lower value", "value": 0.989}, {"measurement": "normalized growth", "setting": "locus YDL028C, strain MPS1, stronger effect = lower value", "value": 0.984}, {"measurement": "normalized growth", "setting": "locus YDL101C, strain DUN1, stronger effect = lower value", "value": 0.971}, {"measurement": "normalized growth", "setting": "locus YDL108W, strain KIN28, stronger effect = lower value", "value": 0.977}, {"measurement": "normalized growth", "setting": "locus YDL132W, strain cdc53, stronger effect = lower value", "value": 0.962}, {"measurement": "normalized growth", "setting": "locus YDL214C, strain PRR2, stronger effect = lower value", "value": 0.903}, {"measurement": "normalized growth", "setting": "locus YDR052C, strain DBF4, stronger effect = lower value", "value": 0.989}, {"measurement": "normalized growth", "setting": "locus YDR054C, strain cdc34, stronger effect = lower value", "value": 0.98}, {"measurement": "normalized growth", "setting": "locus YDR226W, strain ADK1, stronger effect = lower value", "value": 0.965}, {"measurement": "normalized growth", "setting": "locus YDR477W, strain SNF1, stronger effect = lower value", "value": 0.928}, {"measurement": "normalized growth", "setting": "locus YER123W, strain YCK3, stronger effect = lower value", "value": 0.89}, {"measurement": "normalized growth", "setting": "locus YER133W, strain GLC7, stronger effect = lower value", "value": 0.897}, {"measurement": "normalized growth", "setting": "locus YFL009W, strain cdc4, stronger effect = lower value", "value": 0.97}, {"measurement": "normalized growth", "setting": "locus YFL029C, strain CAK1, stronger effect = lower value", "value": 0.971}, {"measurement": "normalized growth", "setting": "locus YFR003C, strain YPI1, stronger effect = lower value", "value": 0.983}, {"measurement": "normalized growth", "setting": "locus YFR019W, strain FAB1, stronger effect = lower value", "value": 0.886}, {"measurement": "normalized growth", "setting": "locus YFR028C, strain CDC14, stronger effect = lower value", "value": 0.967}, {"measurement": "normalized growth", "setting": "locus YGR040W, strain KSS1, stronger effect = lower value", "value": 0.899}, {"measurement": "normalized growth", "setting": "locus YGR052W, strain FMP48, stronger effect = lower value", "value": 0.87}, {"measurement": "normalized growth", "setting": "locus YGR092W, strain DBF2, stronger effect = lower value", "value": 0.855}, {"measurement": "normalized growth", "setting": "locus YHR030C, strain SLT2, stronger effect = lower value", "value": 0.867}, {"measurement": "normalized growth", "setting": "locus YHR079C, strain IRE1, stronger effect = lower value", "value": 0.905}, {"measurement": "normalized growth", "setting": "locus YHR082C, strain KSP1, stronger effect = lower value", "value": 0.948}, {"measurement": "normalized growth", "setting": "locus YHR205W, strain SCH9, stronger effect = lower value", "value": 0.798}, {"measurement": "normalized growth", "setting": "locus YIL147C, strain SLN1, stronger effect = lower value", "value": 0.977}, {"measurement": "normalized growth", "setting": "locus YJL095W, strain BCK1, stronger effect = lower value", "value": 0.814}, {"measurement": "normalized growth", "setting": "locus YJL128C, strain PBS2, stronger effect = lower value", "value": 0.937}, {"measurement": "normalized growth", "setting": "locus YJL157C, strain FAR1, stronger effect = lower value", "value": 0.905}, {"measurement": "normalized growth", "setting": "locus YJR016C, strain ILV3, stronger effect = lower value", "value": 0.98}, {"measurement": "normalized growth", "setting": "locus YJR066W, strain TOR1 (second series), stronger effect = lower value", "value": 0.846}, {"measurement": "normalized growth", "setting": "locus YJR066W, strain TOR1, stronger effect = lower value", "value": 0.914}, {"measurement": "normalized growth", "setting": "locus YKL048C, strain ELM1, stronger effect = lower value", "value": 0.963}, {"measurement": "normalized growth", "setting": "locus YKL067W, strain YNK1, stronger effect = lower value", "value": 0.908}, {"measurement": "normalized growth", "setting": "locus YKL101W, strain HSL1, stronger effect = lower value", "value": 0.907}, {"measurement": "normalized growth", "setting": "locus YKL193C, strain SDS22, stronger effect = lower value", "value": 0.979}, {"measurement": "normalized growth", "setting": "locus YKL203C, strain TOR2, stronger effect = lower value", "value": 0.93}, {"measurement": "normalized growth", "setting": "locus YLR113W, strain HOG1, stronger effect = lower value", "value": "0.832 (active)"}, {"measurement": "normalized growth", "setting": "locus YLR133W, strain CKI1, stronger effect = lower value", "value": 0.899}, {"measurement": "normalized growth", "setting": "locus YLR403W, strain SFP1, stronger effect = lower value", "value": 0.83}, {"measurement": "normalized growth", "setting": "locus YML070W, strain DAK1, stronger effect = lower value", "value": 0.903}, {"measurement": "normalized growth", "setting": "locus YMR001C, strain CDC5, stronger effect = lower value", "value": 0.98}, {"measurement": "normalized growth", "setting": "locus YMR205C, strain PFK2 (second series), stronger effect = lower value", "value": 0.912}, {"measurement": "normalized growth", "setting": "locus YMR277W, strain FCP1, stronger effect = lower value", "value": 0.979}, {"measurement": "normalized growth", "setting": "locus YNL006W, strain LST8, stronger effect = lower value", "value": 0.975}, {"measurement": "normalized growth", "setting": "locus YNL020C, strain ARK1, stronger effect = lower value", "value": 0.916}, {"measurement": "normalized growth", "setting": "locus YNL161W, strain CBK1, stronger effect = lower value", "value": 0.976}, {"measurement": "normalized growth", "setting": "locus YNL183C, strain NPR1, stronger effect = lower value", "value": 0.909}, {"measurement": "normalized growth", "setting": "locus YNL207W, strain RIO2, stronger effect = lower value", "value": 0.968}, {"measurement": "normalized growth", "setting": "locus YNL222W, strain SSU72, stronger effect = lower value", "value": 0.974}, {"measurement": "normalized growth", "setting": "locus YNL307C, strain MCK1 (second series), stronger effect = lower value", "value": 0.862}, {"measurement": "normalized growth", "setting": "locus YOL078W, strain AVO1, stronger effect = lower value", "value": 0.97}, {"measurement": "normalized growth", "setting": "locus YOL136C, strain PFK27, stronger effect = lower value", "value": 0.854}, {"measurement": "normalized growth", "setting": "locus YOR061W, strain CKA2, stronger effect = lower value", "value": 0.888}, {"measurement": "normalized growth", "setting": "locus YOR119C, strain RIO1, stronger effect = lower value", "value": 0.964}, {"measurement": "normalized growth", "setting": "locus YOR231W, strain MKK1, stronger effect = lower value", "value": 0.895}, {"measurement": "normalized growth", "setting": "locus YOR329C, strain SCD5, stronger effect = lower value", "value": 0.984}, {"measurement": "normalized growth", "setting": "locus YPL031C, strain PHO85, stronger effect = lower value", "value": 0.912}, {"measurement": "normalized growth", "setting": "locus YPL153C, strain RAD53, stronger effect = lower value", "value": 0.934}, {"measurement": "normalized growth", "setting": "locus YPL204W, strain HRR25, stronger effect = lower value", "value": 0.882}, {"measurement": "normalized growth", "setting": "locus YPL209C, strain IPL1, stronger effect = lower value", "value": 0.978}, {"measurement": "normalized growth", "setting": "locus YPL256C, strain CLN2, stronger effect = lower value", "value": 0.953}, {"measurement": "normalized growth", "setting": "locus YPR025C, strain CCL1, stronger effect = lower value", "value": 0.984}, {"measurement": "normalized growth", "setting": "locus YPR106W, strain ISR1, stronger effect = lower value", "value": 0.976}, {"measurement": "normalized growth", "setting": "locus YPR111W, strain DBF20, stronger effect = lower value", "value": 0.955}, {"measurement": "normalized growth", "setting": "strain NNK1, stronger effect = lower value", "value": 0.971}, {"measurement": "normalized growth", "setting": "strain TSCII, stronger effect = lower value", "value": 0.965}]}]}
